# Screens as filed in PubChem.
# ADAM10 inh – inhibitors of human ADAM10; O14672; recombinant ADAM10, EDANS/DABCYL FRET peptide cleavage, 3 h; inhibition, % at 7 µM; actives 0.62% (n = 370,000);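 active = inhibition above a per-campaign cutoff equal to the mean of compounds falling between control-based bounds plus 3 SD, cut at about 20% in these data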;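 note: 0% = DMSO wells while the 100% control is not disclosed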
# FAS-TE inh – FAS thioesterase (human) inhibition. AID 602261. inhibition, % at 15 µM. recombinant FAS-TE, OMFH fluorogenic substrate, fluorescence endpoint. actives 0.67% (n = 360,000). P49327;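 active = compounds whose normalised, plate-corrected inhibition of enzyme fluorescence in the single-dose primary screen is 50% or more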;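 note: 0% = DMSO with enzyme and 100% = substrate without enzyme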
# NR3A LBD binder – modulators (binders) of human NR3A ligand-binding domain; NR3A LBD differential scanning fluorimetry, Tm shift; 0% = protein alone, 100% = glycine-bound protein; Tm shift relative to glycine control, % at 25 µM; actives 2.5% (n = 340,000);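 active = melting temperature shift of at least 10% of the positive control shift, at one fixed dose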
# KLK7 zymogen act – proKLK7 (human) activation, primary screen; actives 0.9% (n = 370,000); P49862; activation, % at 7 µM; purified proKLK7, EDANS-DABCYL substrate fluorescence; 100% is mature enzyme control, 0% vehicle;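 active = activation above the mean of all tested compounds plus 3 SD, computed per campaign excluding outliers beyond control limits, cut at about 13% in these data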
# Target sequence (P49862 whole entry, looked up): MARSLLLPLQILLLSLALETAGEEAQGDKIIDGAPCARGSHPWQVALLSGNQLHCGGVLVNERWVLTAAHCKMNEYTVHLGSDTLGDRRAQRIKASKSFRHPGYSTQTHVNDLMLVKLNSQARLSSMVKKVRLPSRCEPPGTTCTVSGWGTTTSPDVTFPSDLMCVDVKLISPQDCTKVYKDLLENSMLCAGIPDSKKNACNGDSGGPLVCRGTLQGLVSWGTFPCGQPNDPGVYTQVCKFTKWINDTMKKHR
# ADAM17 inh – inhibitors of human ADAM17 | actives 0.83% (n = 370,000) | AID 720648 | recombinant ADAM17, EDANS/DABCYL FRET peptide cleavage | P78536 | inhibition, % at 6.95 µM;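 active = inhibition above the mean of compounds lying between control limits plus 3 SD, set per campaign, cut at about 8.5% in these data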;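 note: 0% = DMSO-only wells as the low control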
# FAS-TE inh conf – confirmation of human fatty acid synthase thioesterase inhibitors; shares compounds with FAS-TE inh; recombinant FAS-TE, OMFH fluorogenic substrate, fluorescence; inhibition, % at 15 µM; actives 45% (n = 2,300);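 active = compounds inhibiting the enzyme by at least 50% at 15 µM in any one of the replicates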;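 note: 0% = enzyme with DMSO only and 100% = wells lacking enzyme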
# * = called active by the depositor; i = inactive; x = no result given. The list is not random: actives were taken first. Their share in the collection is about 4.6%.
SMILES,ADAM10 inh,FAS-TE inh,NR3A LBD binder,KLK7 zymogen act,ADAM17 inh,FAS-TE inh conf
O=C(CCc1ccccc1)OCC(=O)c1cccc([N+](=O)[O-])c1,0,56*,-1,0,-1,57*
CC(COc1ccc(C#N)cc1)CN1CCC(C(O)(c2ccccc2)c2ccccc2)CC1 (stereo unspecified),-3,x,x,0,-4,x
Cc1cc(C)c(OCC(=O)Nc2ccc(NC(=O)c3ccco3)cc2)c([N+](=O)[O-])c1,-9,-8,1,0,-1,x
Cc1ccc(N2CC(C(=O)Nc3cc(C(F)(F)F)ccc3N3CCCC3)CC2=O)cc1 (stereo unspecified),-2,21,-2,0,0,x
COc1ccc(Cn2cc(CN3[C@H](CC(C)C)COc4cc(Br)ccc4S3(=O)=O)nn2)cc1,6,x,x,-1,4,x
O=C(COC(=O)c1cc([N+](=O)[O-])ccc1N1CCOCC1)Nc1ccc(Cl)cn1,-8,71*,2,1,1,59*
O=C1NC(Cc2ccccc2)c2nc3ccc(Cl)cc3c(=O)n2-c2cc3ccccc3cc21 (stereo unspecified),-1,78*,x,-4,0,11
Nc1nc2ncccc2cc1C(=O)c1c[nH]c2ccccc12,0,x,x,0,-2,x
O=[N+]([O-])c1ccc(/C=N/Nc2nc(N3CCOCC3)nc(N3CCOCC3)n2)cc1,x,50*,x,x,x,23
O=C(N/N=C/c1cc([N+](=O)[O-])cc([N+](=O)[O-])c1O)/C(=C\c1cccs1)NC(=O)c1ccccc1,9,75*,6,0,2,74*
COc1cccc(-c2nnc3sc(-c4ccc(Br)o4)nn23)c1,-2,x,x,-4,-1,x
O=C(Nc1ccc(Cl)c([N+](=O)[O-])c1)c1ccco1,4,21,-3,0,0,x
Cc1cc(N2CCNC[C@H]2C)ccc1N1CCS(=O)(=O)CC1,-2,x,x,0,-2,x
O=C(NC1CCCCN(Cc2cccc(C(F)(F)F)c2)C1=O)c1cccc(F)c1 (stereo unspecified),3,x,x,1,-1,x
COC(=O)[C@H]1C[C@@]2(N3CCCCC3)c3ccccc3N[C@H]2N1S(=O)(=O)c1ccc(C)cc1,-8,x,x,0,-7,x
COC(=O)[C@]1(Cc2ccccc2)N[C@H](c2ccc(-c3ccc(F)cc3)cc2)[C@@H]2C(=O)N(C)C(=O)[C@@H]21,1,85*,1,0,0,28
O=C(CCN1C(=O)/C(=C/c2ccccc2Cl)SC1=S)Nc1ccccc1C(=O)O,-3,71*,1,0,-4,77*
CCN(C(=O)c1cc2c(=O)n3ccccc3nc2s1)C1CCCCC1,i,6,-1,12,-399,x
Cc1ccccc1-c1nc2sc(C)c(C)c2c(=O)o1,5,53*,-2,-1,-3,39
CN(CC(=O)Nc1ccccc1)CC(=O)Nc1ccccc1Cl,-12,0,-2,0,-2,x
COc1ccc(NC(=O)NC2CCN(S(=O)(=O)c3ccc(F)cc3)CC2)cc1OC,2,x,x,1,0,x
CN(C(=O)[C@@H](C1CC1)[C@@H](O)c1ccc(Cl)cc1)c1ccccc1,1,x,x,1,-2,x
Cc1cccc2c1N(C)C(=O)C2=O,-10,0,-1,0,-4,x
NC(=O)C1CCN(C2=C(Cl)C(=O)c3ccccc3C2=O)CC1,-10,52*,-2,0,-8,29
CCOC(=O)C1CCCN(c2nc3c(C)cccn3c(=O)c2/C=C(\C#N)C(=O)NCc2ccco2)C1 (stereo unspecified),i,52*,1,4,i,54*
CC(C)(C)N(Cc1ccccc1)C(=O)COC(=O)c1ccc([N+](=O)[O-])o1,-16,50*,0,0,0,52*
Cc1ccc(NC(=O)c2ccc3c(c2)OCCO3)cc1C,5,4,1,1,1,x
CC(C)(C)OC(=O)NCCc1onc(-c2cccc([N+](=O)[O-])c2)c1C(=O)O,6,81*,x,1,0,87*
